An excerpt weighted towards active compounds, which were near 7.2% of everything screened.
TSHR agonist – activates the human thyroid stimulating hormone receptor | P16473 | 73,000 compounds, 0.48% hits | Potency, µM (doses to about 57.1 µM), for inactives: at the top dose activation, actives largely listed as activators | HEK293-CNG-TSHR cells (CNG channel as cAMP sensor), membrane potential dye, cAMP; active = well fitted activation curve with a large enough effect in the main read-out, with a control signal flat, not every such curve was filed as active; inconclusive = small, poorly fitted or top-dose-only effect, or a change in a side signal; inactive = no such curve, though single readings can be large or run the other way; % of control where 0% means no effect;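 note: the control signal comes from parental cells without the receptor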
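cAMP rise detected as CNG-channel membrane depolarization by fluorescent dye (emission 590 nm), 30 min after compound, following 60 min dye loading containing 100 uM RO 20-1724 at room temperature. Cells: TSHR/CNG HEK 293, with parental CNG HEK 293 as control.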
HEK293 cAMP cs – raises cAMP in parental HEK293 cells, TSHR agonist counter-screen; parental HEK293 CNG cAMP sensor, membrane potential fluorescence; Potency, µM (highest dose often 57.1 µM), for inactives: at the top dose activation, most hits filed as activators; 73,000 compounds, 2.5% hits; note: % of control where 0% means no effect; nearly all actives have a fitted effect of over 55% in size
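Counterscreen for endogenous-receptor signalling: CNG-channel HEK 293 cells report cAMP rise by membrane depolarization. After 60 min dye equilibration with 100 uM RO 20-1724, compounds incubated 30 min before bottom-read fluorescence at 590 nm.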
PK Bst – alters activity of Bacillus stearothermophilus pyruvate kinase; purified pyruvate kinase, luminescence ATP production; ribose 5-phosphate activator present at AC10; Potency, µM; 51,000 compounds, 1.2% hits; AID 361; in the data active = potency below about 11 µM; inconclusive = mostly about 12 µM to 25 µM;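 the screen sought inhibitors and activators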;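 note: scaled between full activation by ribose 5 phosphate and full inhibition by luteolin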
Luciferase inh – inhibitors of firefly luciferase. purified firefly luciferase, luminescence, 8 min. Potency, µM (top dose mostly 57.1 µM), without a hit: top-dose activity change, negative = inhibition, usual class: inhibitors. 72,000 compounds, 2.2% hits. AID 411; note: % is set by controls: 0 for no effect and ±100 for the full control effect; nearly all actives have a fitted effect of over 40% in size
Target sequence (P08659 whole entry, looked up): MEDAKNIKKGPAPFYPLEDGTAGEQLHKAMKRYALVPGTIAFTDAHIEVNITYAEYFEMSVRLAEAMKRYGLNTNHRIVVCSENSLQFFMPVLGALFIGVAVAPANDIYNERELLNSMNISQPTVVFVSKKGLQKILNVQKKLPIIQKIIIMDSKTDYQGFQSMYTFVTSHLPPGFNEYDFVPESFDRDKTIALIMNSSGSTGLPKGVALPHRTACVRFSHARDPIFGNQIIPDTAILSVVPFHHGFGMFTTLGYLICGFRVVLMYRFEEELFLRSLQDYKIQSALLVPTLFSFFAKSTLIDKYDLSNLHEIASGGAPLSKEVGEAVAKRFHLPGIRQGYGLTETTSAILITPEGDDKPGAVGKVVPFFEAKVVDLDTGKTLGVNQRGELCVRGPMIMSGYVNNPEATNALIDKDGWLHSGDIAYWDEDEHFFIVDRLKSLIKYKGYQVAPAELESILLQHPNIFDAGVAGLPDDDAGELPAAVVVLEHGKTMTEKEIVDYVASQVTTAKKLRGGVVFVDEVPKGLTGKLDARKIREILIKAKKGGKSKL
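Titration-based qHTS; buffer 50 mM imidazole pH 7.2, 50 mM KCl, 7 mM MgCl2, 10 uM ATP, 0.01% Tween 20, 0.05% BSA; luciferase/luciferin detector mix added after compound; 8 min, ambient; luminescence.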
ERK AVP inh – vasopressin-driven ERK pathway inhibition. HEK293-V1b, vasopressin-stimulated pERK AlphaScreen. Potency, µM (series often up to 57.5 µM), inactives show top-dose activity, negative = inhibition, most hits filed as inhibitors. 72,000 compounds, 0.99% hits; note: % is set by controls: 0 for no effect and ±100 for the full control effect; nearly all actives have a fitted effect of over 55% in size
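Overnight-seeded V1b-HEK293 cells in 1% FBS got compound, then vasopressin (25 nM final, 5 min, 37C), then lysis buffer. AlphaScreen detection of phospho-ERK; activity normalized to basal and full-stimulation controls.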
Tau fil binding – binds recombinant human tau filaments | AID 596 | P10636 | recombinant tau filaments, thioflavin S fluorescence, 15 h; filaments grown with octadecylsulfate alongside compound | Potency, µM (titrated, usually from 57.1 µM), for the others: top-dose activity change, negative = inhibition | 71,000 compounds, 2% hits;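 note: % is set by controls: 0 for no effect and ±100 for the full control effect; actives lower thioflavin S fluorescence by blocking filaments or displacing dye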
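Thioflavine S fluorescence (ex 450, em 510 nm) reports filaments formed from 1 uM human tau plus 30 uM ODS over 15 h at 37 C (10 mM HEPES pH 7.4, 100 mM NaCl, 5 mM DTT); compounds displacing dye or blocking filaments lower signal.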
* = called active by the depositor; i = inactive; ? = inconclusive; . = not tested or not shown; [ ] = dose if it differs, or a comment. Unless noted, calls come from the whole dose curve; as a rule, active = well fitted curve in the direction sought with a large enough effect; inconclusive = small, poorly fitted or top-dose-only effect, or another doubt; inactive = no such curve, though single readings can be large; an effect the other way counts as inactive or inconclusive. Potency is the fitted concentration of half-maximal effect.

SMILES	TSHR agonist	HEK293 cAMP cs	PK Bst	Luciferase inh	ERK AVP inh	Tau fil binding
CC(C)(CO)[C@H](O)C(=O)NCCCO	1%[25.6 µM]	0%[25.6 µM]	.	-2%[25.5 µM]	1%[25.7 µM]	-2%[25.6 µM]
CC(C)c1nc(SCC(=O)N2CCCC2)c2ccccc2n1	.	28%	.	7.9µM*	?	29%
Cc1cnc(CNc2ccnc(-c3ccccc3Cl)n2)cn1	3%	-4%	.	1%[2.29 µM]	-8%	-12%
CC1(C)Cc2ccccc2-c2nnc(SCC(=O)N3CCN(c4ccccc4)CC3)n21	.	17%	>57	3%	0%	-2%
Cc1ccc(S(=O)(=O)N2CCN(S(=O)(=O)N(C)C)CC2)cc1	3%	1%	>57	0%	-4%	9%
COCCn1c(=O)c(-c2cccc(C#N)c2)nc2cnc(N(C)C)nc21	-1%	-5%	.	1%[11.4 µM]	3%	462%
CCCCSc1nnc(-c2cc(Br)ccc2N)c(=O)[nH]1	9%	9%	>57	1%	?	20µM*
CCn1nc(NC(=O)c2ccccn2)c2cc3cc(C)ccc3nc21	.	24%	.	7.9µM*	46%	276%
O=S(=O)(O)c1cc(N=[N+]([O-])c2cc(S(=O)(=O)O)c3ccccc3c2)cc2ccccc12	-1%[11.4 µM]	0%[11.4 µM]	.	-3%[11.4 µM]	-7%[11.5 µM]	2%[11.4 µM]
N#CCCn1c(=O)c(-c2cccs2)nc2cnc(Nc3ccccc3)nc21	-5%	-8%	.	0%[11.4 µM]	0%	91%
Cc1ccc2[nH]c(=O)c(CN(Cc3ccccc3)Cc3nnnn3C3CCCC3)cc2c1	?	25µM*	>11	-21%	-14%	9%
CC(C)CN1CC[C@@]2(CCCN(C(=O)c3cccc(F)c3)C2)C1	8%	17%	.	1%[11.4 µM]	-20%	8%
O=C(/C=C/c1ccc(O)cc1)c1ccccc1O	.	.	.	.	4µM*	.
Cc1ccc(-c2nnn(CC(=O)N(Cc3cccs3)C(C(=O)NC(C)(C)C)c3ccco3)n2)o1 (stereo not given)	?	1µM*	>57	-1%	-24%	23%
COC(=O)c1cc(COc2ccc3oc(C)c(C(=O)OC)c3c2)c(C)o1	?	16µM*	.	-1%	-9%	24%
N#Cc1ccccc1-c1ccc2ncnc(NCc3cccs3)c2c1	?	16µM*	.	0%[2.29 µM]	-26%	350%
Cc1ccc(C(C(=O)NC(C)(C)C)N(CC2CCCO2)C(=O)Cn2nnc(-c3ccc(C)o3)n2)cc1 (stereo not given)	?	25µM*	>57	1%	-2%	-3%
CCCn1c(-c2ccc(OC)cc2)nc2ccccc21	?	25µM*	.	-5%	-25%	4%
COCC(=O)N1CCC2(CC1)CCN(c1ccccc1)CC2	-1%	-3%	.	0%[11.4 µM]	16%	-16%
COc1cc(CN2CCN(c3cccc(Cl)c3)CC2)cc(OC)c1OC	20%	26%	>57	1%	28%	11%
COC(=O)[C@@H]1C[C@H]1[C@@H](NC(=O)c1cnccn1)c1ccccc1	7%	19%	.	.	5%	-11%
c1ccc(-c2cccc(N3CCCC4(CCNCC4)C3)c2)cc1	1%	8%	.	?	10%	?
Nc1nn(S(=O)(=O)c2cccc3nsnc23)cc1-c1ccc(Br)cc1	-16%	-18%	>57	2%	?	16µM*
OCc1nc2ccccc2n1CCCOc1ccc(Br)cc1	19%	28%	?	13µM*	?	51%
CC(C)Oc1ccc(CSc2nnc3n(C)c(=O)c4c5c(sc4n23)CCCC5)cc1	?	16µM*	>57	0%	-16%	25%
SMILES	TSHR agonist	HEK293 cAMP cs	PK Bst	Luciferase inh	ERK AVP inh	Tau fil binding
Cc1c(NC(=O)CN2c3cccc4cccc(c34)S2(=O)=O)c(=O)n(-c2ccccc2)n1C	?	?	11*	-1%	-17%	-5%
COc1ccc(C(=O)N2CCC[C@@]3(CCN(Cc4cc(C(F)(F)F)cc(C(F)(F)F)c4)C3)C2)cc1	-3%	-6%	.	1%[11.4 µM]	1%	31%
O=C(CSc1nnc(-c2ccco2)n1Cc1ccccc1)OC1CCCCC1	?	4µM*	.	-29%	-22%	-14%
CCOC(=O)CCN1C(=O)[C@H]2[C@@H]3[C@H](O)C=CC(=O)[C@H]3CC[C@H]2C1=O	-11%[11.4 µM]	-4%[11.4 µM]	.	-1%[11.4 µM]	11%[11.5 µM]	.
Nc1ccc(C23CC4CC(CC(O)(C4)C2)C3)cc1	-13%	10%	9.1*	-22%	-5%	-9%
CCOc1ncccc1C(=O)Nc1ccc(Cl)cc1	?	?	3.8*	0%	4%	17%
Cc1ccc(C)c2[nH]c(=O)c(CN(Cc3nnnn3C3CCCCC3)CC3CCCO3)cc12 (stereo not given)	?	25µM*	>57	3%	-8%	5%
COCC(=O)Nc1nc2ccc(C)cc2s1	-7%	0%	i	20µM*	-16%	2%
CCCCOc1ccc(C(=O)Nc2cccc(C)n2)cc1	2%[11.4 µM]	26%	i	13µM*	26%	15%
COc1ccc(Oc2ncc3nc(-c4cccc(C#N)c4)c(=O)n(Cc4cccc(OC)c4)c3n2)cc1	?	25µM*	.	0%[11.4 µM]	-7%	10µM*
O=P(O)(O)O	-1%	-11%	.	.	3%	-4%
CCN1CCC[C@@H]1CNC(=O)c1c(OC)ccc(I)c1O	-3%	9%	.	0%	.	-8%
CS(=O)(=O)N1CCC2(CC1)CN(C(=O)Nc1cccc(F)c1)C2	-8%	-14%	.	0%[11.4 µM]	-22%	13µM*
CS(=O)(=O)N1CCC2(CCN(c3ccccc3)CC2)CC1	-3%	7%	.	-1%[11.4 µM]	-4%	-8%
C[C@@H]1CC2(OC[C@]3(C)O[C@H]23)O[C@H]2C[C@@]3(C)[C@@H]4CC[C@H]5C(C)(C)C(O[C@@H]6OC[C@@H](O)[C@H](O)[C@H]6O)CC[C@@]56C[C@@]46CC[C@]3(C)[C@@H]12 (stereo not given in full)	4%	-11%	.	.	19%	8%
COc1cccc(Cn2c(=O)c(-c3cccc(C#N)c3)nc3cnc(N4CCN(C)CC4)nc32)c1	?	-78%	.	1%[11.4 µM]	37%	3.2µM*
O=C(CSc1nnc(-c2ccccc2)o1)Nc1ccccc1F	17%	1%	.	3%	-21%	0%
Cc1ccccc1-c1cc(N(C)C)ncn1	21%	10%	.	-15%[2.29 µM]	-16%	1%
Cc1ccc(S(=O)(=O)N(Cc2nccn2C)C(C)C)cc1	25µM*	25%	>57	1%	0%	-3%
CC1N(C)c2cc(NC(=O)c3ccco3)ccc2C1(C)C (stereo not given)	-1%	15%	.	16µM*	-21%	20µM*
CN(c1ccccc1)c1nc(-n2ccnc2)nc(-n2ccnc2)n1	.	23%	i	1%	?	33%
CC(=O)NCCNc1cc(-c2ccccc2C)ncn1	6%	0%	.	0%[2.29 µM]	2%	-4%
CC(C)C[C@H]1C(=O)N2CCC[C@H]2[C@]2(O)O[C@](NC(=O)[C@@H]3C=C4c5cccc6[nH]c(Br)c(c56)CC4N(C)C3)(C(C)C)C(=O)N12 (stereo not given in full)	.	.	.	-24%[25.5 µM]	.	.
C=CCNc1ncnc2ccccc12	1%	5%	>57	-1%	-1%	6%
COc1cc(NC(=O)c2ccccc2)c(OC)cc1NC(=O)CN1CCOCC1	3%	-16%	>57	-2%	6%	-23%
